From article PMC7819943, “Rice protein-binding microarrays: a tool to detect cis-acting elements near promoter regions in rice” come the findings set out here.

The full ranking holds about 35,000 sequences; the median of “fluorescence intensity (a.u.)” is about 10,000, and the highest 2% start at about 52,000. Many of the other results were omitted from the sample, so the highest values are more common in it than they were.

The target in this assay is T1, OsWOX13 (Oryza sativa, UniProt Q5QMM3 1-267).
T1 sequence: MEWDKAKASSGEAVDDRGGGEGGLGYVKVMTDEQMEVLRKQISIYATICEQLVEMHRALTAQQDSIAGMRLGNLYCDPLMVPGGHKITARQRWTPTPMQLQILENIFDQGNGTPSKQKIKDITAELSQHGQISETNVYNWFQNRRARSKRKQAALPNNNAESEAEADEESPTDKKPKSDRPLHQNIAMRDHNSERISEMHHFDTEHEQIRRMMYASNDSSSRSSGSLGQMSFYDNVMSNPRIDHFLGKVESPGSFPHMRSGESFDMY
Description: protein-binding microarray (RPBM); PBS, 2% BSA, 51.3 ng/ul salmon testes DNA, 50 uM zinc acetate, 200 nM TF, 25 C, 1 h; high values mean tight binding. Conditions: protein: recombinant; tags: N-terminal polyhistidine and DsRed monomer fusion (pET32a); label: CyDye5-dUTP incorporated in the synthesized complementary strand; 3' TTTTT single-stranded linker to array surface; dsDNA, one strand shown. In short, it runs like this:
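Transcription factors were each fused at the N-terminus to a polyhistidine tag plus DsRed and expressed in E. coli BL21-CodonPlus before Ni–NTA purification. Binding to a double-stranded custom Agilent array was carried out with 200 nM protein at 25 °C for 1 h in PBS, 2% BSA, salmon testes DNA and 50 µM zinc acetate. The binding signal is per-feature fluorescence intensity, in arbitrary units, on an Axon 4000B scanner.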
For “CATCCAATCAGTTTAGACAAGGTAAAGTCTCATTTTCACACGGAGTCACCTAGTGCAG”, the binding signal is 17800 fluorescence intensity (a.u.). The same measure for “GCTAATTAACTGTGATTGCAAGAAGGAAAACCATAGAAGGCGGAGTCACCTAGTGCAG”: 53800 fluorescence intensity (a.u.). The same measure for “CAGACTGACAAGTGACAAGCAGAGGGCATCTCAGTACGCGCGGAGTCACCTAGTGCAG”: 3390 fluorescence intensity (a.u.). Turning to “AGCCATGCATCAACACGTAATTAAGTACTAGTTGACAGTGCGGAGTCACCTAGTGCAG”, the binding signal is 4190 fluorescence intensity (a.u.). Consider “GATATATGATTGACTCAAGTCTTATTGATAAACTTGGTCCCGGAGTCACCTAGTGCAG”, for which the binding signal is 57500 fluorescence intensity (a.u.).

For “GTGCTCTTGATTGGCACATGAGCCTTGGCGGCGGTGACCTCGGAGTCACCTAGTGCAG”, the binding signal is 35600 fluorescence intensity (a.u.).

For “ATTAGGTGTTTCCAGTTAATTAAAGTCATGTAGTACGGATCGGAGTCACCTAGTGCAG”, the binding signal is 3680 fluorescence intensity (a.u.). The same measure for “GCCTAATTAATCCATGATTAGCCTATGTGATGCTATAGTACGGAGTCACCTAGTGCAG”: 52700 fluorescence intensity (a.u.); for “GGAGGGAGTAGAATAATGATTGATTTAAGTTAATACTAGCCGGAGTCACCTAGTGCAG”: 23500 fluorescence intensity (a.u.); for “TCGAACAGGCCCTTAATTATCTGAGCTATCCTGCATGCTTCGGAGTCACCTAGTGCAG”: 8320 fluorescence intensity (a.u.). In the case of “CAGGACTAATTGGGGTTGCAAACTGGGACTACAAACTACTCGGAGTCACCTAGTGCAG”, the binding signal was 28300 fluorescence intensity (a.u.). The result for “TCACAAAATAATTAACTTTAAAATTAAATTTTAGCAGCAGCGGAGTCACCTAGTGCAG” reads 15100 fluorescence intensity (a.u.). Regarding “TGTAATTATAATTTATTTTATTGTGATTTGATTTATCATCCGGAGTCACCTAGTGCAG”, the binding signal is 59800 fluorescence intensity (a.u.). As for “ACCCAAAATTAACTCTAAACTTAAGTTTCAAAATCTAAATCGGAGTCACCTAGTGCAG”, the binding signal was 7640 fluorescence intensity (a.u.).

Take “TAATAATAATAATAATAATAATAATAATAACACATCGCACCGGAGTCACCTAGTGCAG”: the binding signal was 4120 fluorescence intensity (a.u.).

Consider “TAAGTAATTAATTAATCAATCAATTAATCAATTATTATCCCGGAGTCACCTAGTGCAG”, for which the binding signal was 52600 fluorescence intensity (a.u.). “TTCCGGCCTAGATTGAATCTGGGTTTAACCGTAAGAGTCCCGGAGTCACCTAGTGCAG”: the binding signal was 6260 fluorescence intensity (a.u.). Regarding “TTTAAATTGTAATCCTACTTGAACTCTTCTTTATTTTCTTCGGAGTCACCTAGTGCAG”, the binding signal is 6760 fluorescence intensity (a.u.). For the sequence “ATATGATCGTATAATTAAATGAGATCATGATTAAGTGGAGCGGAGTCACCTAGTGCAG”, the binding signal is 16400 fluorescence intensity (a.u.). Take “GTCATCATTGATTGATATGATTTTGTATGTGTGAGCAATGCGGAGTCACCTAGTGCAG”: the binding signal is 59400 fluorescence intensity (a.u.). The result for “TTTCTTTTGAAATTGATTACAATCTACATAAGGAGAGTCGCGGAGTCACCTAGTGCAG” reads 16500 fluorescence intensity (a.u.); that for “TATTAATTACAGATTGACAAAACACAAGATTTGCCTGTATCGGAGTCACCTAGTGCAG”, 61800 fluorescence intensity (a.u.); that for “CTTTAAACAGTTTGAGTGAATTTAGGGGTACATATTTCTGCGGAGTCACCTAGTGCAG”, 6070 fluorescence intensity (a.u.).

For “GGATTAAATTATCAAATAGATTTGGCTGCCATGATGGCACCGGAGTCACCTAGTGCAG”, the binding signal was 42600 fluorescence intensity (a.u.).

As to “GTCATAAATTGATCCATACATATCATAGTAAAGCGTGGGTCGGAGTCACCTAGTGCAG”, the binding signal is 33400 fluorescence intensity (a.u.).

Consider “TCATGGTGATTGCGGCATGAGAGAGTGAGGGTTCTGCGAGCGGAGTCACCTAGTGCAG”, for which the binding signal is 10300 fluorescence intensity (a.u.).

Regarding “TATAATTTAAATTTAACTAAATTAATGGTATTACAGATGTCGGAGTCACCTAGTGCAG”, the binding signal is 58500 fluorescence intensity (a.u.). For “TGTGACATTTCCAATCACTAATTGATCAATTGCACAACAACGGAGTCACCTAGTGCAG”, the binding signal was 38100 fluorescence intensity (a.u.). “ACGGAATGAACACTAATTTACTTAATACATAGAACCACGGCGGAGTCACCTAGTGCAG”: the binding signal is 19400 fluorescence intensity (a.u.). As for “CTAAACACGTTGATGGGCCTGAATGGAGGAAGCCCATCGACGGAGTCACCTAGTGCAG”, the binding signal was 3790 fluorescence intensity (a.u.). In the case of “AATAACTAATTGTACATATTACGACTAATTTGCGAGATGACGGAGTCACCTAGTGCAG”, the binding signal is 35000 fluorescence intensity (a.u.). The result for “GTACAGTGTACTTGATTGAGTTGACAGTCATACTCTACTACGGAGTCACCTAGTGCAG” reads 18500 fluorescence intensity (a.u.); that for “AACCGAAAATTATTATTTTAATCGGCGTGGTGTCCACTGGCGGAGTCACCTAGTGCAG”, 4880 fluorescence intensity (a.u.).

With “GGAAAATGCTCTAATGATTGTTATGGAGTTTATCTGTAATCGGAGTCACCTAGTGCAG”, the binding signal was 5570 fluorescence intensity (a.u.). With “GCTTAATTAGCTTGTATTTAGTTGGTTAATTTAGTGTTGTCGGAGTCACCTAGTGCAG”, the binding signal is 43600 fluorescence intensity (a.u.). As to “ACAAAACCATTTGTGATTTTCTTTGAGTGCCCAGTTTTGTCGGAGTCACCTAGTGCAG”, the binding signal was 3210 fluorescence intensity (a.u.). With “TCTGTTGATGAATGGATTGATTGATGGATGGATGGATGGTCGGAGTCACCTAGTGCAG”, the binding signal is 64100 fluorescence intensity (a.u.).

“CATGACAGCGTGCTTGGATCAACCGCTTTTGTCTTCTCCACGGAGTCACCTAGTGCAG”: the binding signal was 3780 fluorescence intensity (a.u.).

For the sequence “CTGCTTAATTACTTCAGCCTTTACACATCAGCATATCATACGGAGTCACCTAGTGCAG”, the binding signal was 8250 fluorescence intensity (a.u.).

For the sequence “CTCTCGCTCGCCATGATTGATCGAGCTCCACCTGCCAATTCGGAGTCACCTAGTGCAG”, the binding signal is 12900 fluorescence intensity (a.u.). On to “GGCGACAAGACAGATAGACAGAAGCCATTCATATCGAACCCGGAGTCACCTAGTGCAG”, for which the binding signal is 5190 fluorescence intensity (a.u.). For “CCGCAATTATTGGCCCTTAATTGTGAGGTTAATCCGTGGCCGGAGTCACCTAGTGCAG”, the binding signal is 60900 fluorescence intensity (a.u.). As for “GAAATAATTGATTGAATCCTATTCTATCCTCTAAAATTCCCGGAGTCACCTAGTGCAG”, the binding signal is 30900 fluorescence intensity (a.u.).

On to “GATGAACATTGATTTGCTCGGATCTTGGATGCTGTTTGTGCGGAGTCACCTAGTGCAG”, for which the binding signal was 20800 fluorescence intensity (a.u.). With “CCTTAATTAACTAACATTCAGTCAGTTAGTCACCGGATAGCGGAGTCACCTAGTGCAG”, the binding signal is 52600 fluorescence intensity (a.u.). The same measure for “CCAATCACATTCACTTTTACAGTTTAGCCCCACCCTCTCCCGGAGTCACCTAGTGCAG”: 4980 fluorescence intensity (a.u.).

For “ATATTTTGATTGAATATGACGTATCCTAGTAATTTGGACCCGGAGTCACCTAGTGCAG”, the binding signal was 59700 fluorescence intensity (a.u.).
